Experimental data taken from PubChem BioAssay (Tox21).
Results filed as inconclusive are left out. Activity calls are given as the source filed them. Unless noted, calls come from the whole dose curve; as a rule, active = well fitted curve in the direction sought with a large enough effect in the repeat runs; inconclusive = weak or mixed curves; inactive = no such curve, though single readings can be large; an effect the other way counts as inactive or inconclusive.

Legend:
[1] = qHTS assay to identify small molecule agonists of the sonic hedgehog signaling (Shh) pathway - cell viability counter screen (AID 1259366); note: nearly all actives have a fitted effect of over 50% in size
In short: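 After a 4hr attachment at 37C, NIH/3T3 cells bearing an integrated Gli1-driven luciferase reporter were dosed with compounds. Treatment lasted 24hr, with the final hour including CellTiter-Fluor for a fluorescence viability measurement.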

[2] = qHTS assay to identify small molecule antagonists of the sonic hedgehog signaling (Shh) pathway - cell viability counter screen (AID 1259367); note: nearly all actives have a fitted effect of over 55% in size
In short: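 Fluorescence read-out (CellTiter-Fluor, 1 hr at 37C) taken after 23 hr compound treatment of 3T3 Gli1-Luc cells stimulated with conditioned medium. Cells were seeded at 2,000 per well and pre-incubated 4 hr.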

[3] = qHTS assay to identify small molecule agonists of the sonic hedgehog signaling (Shh) pathway (AID 1259368; calls by dose curve;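 note: NIH/3T3-derived 3T3Gli1-Luc cells carrying a stable Gli1-driven firefly luciferase reporter; series mostly up to about 92 µM; nearly all actives have a fitted effect of over 15% in size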)
In short: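 Cells of a mouse NIH/3T3 clone stably expressing luciferase under the Gli1 transcriptional response element are exposed to test chemicals for 24 hr at 37 C. Pathway activation is detected as a rise in luminescence.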

[4] = qHTS assay to identify small molecule antagonists of the sonic hedgehog signaling (Shh) pathway (AID 1259369; calls by dose curve; note: nearly all actives have a fitted effect of over 45% in size)
In short: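 Cells are plated and held 4hr at 37 C, compounds (DMSO) are pinned in, conditioned medium is added to stimulate the pathway, and after 24hr luciferase reagent is added for 30min before luminescence is read.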

[5] = qHTS assay to identify small molecule agonists of the androgen receptor (AR) signaling pathway in the presence of an antagonist - cell viability counter screen (AID 1259379);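 note: MDA-kb2 human breast cancer cells carrying an MMTV luciferase reporter; series mostly up to about 92 µM; nearly all actives have a fitted effect of over 25% in size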
In short: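 Cytotoxicity is assessed by CellTiter-Fluor in MDA-kb2 cells carrying an MMTV-driven luciferase reporter. Cells receive 3.0uM nilutamide plus compounds at 15 concentrations and incubate 16 hr at 37C without CO2 before fluorescence reading.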

[6] = qHTS assay to identify small molecule antagonists of the estrogen receptor beta (ER-beta) signaling pathway - cell viability counter screen (AID 1259382); note: series mostly up to about 92 µM; nearly all actives have a fitted effect of over 55% in size
In short: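 Cytotoxicity counter screen multiplexed with the beta-lactamase antagonist assay: GripTite HEK293T ER-beta-bla cells were treated 16 hr with test chemicals in the presence of 1nM 17-beta-estradiol, and viability was measured by CellTiter-Glo.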

[7] = biological target: Estrogen receptor beta (Homo sapiens) (UniProt Q92731); assay: qHTS assay to identify small molecule agonists of the estrogen receptor beta (ER-beta) signaling pathway (AID 1259377; active = well fitted activation curve with a large enough effect in the signal ratio in the repeat runs, not every such curve was filed as active; the % refers to the signal ratio)
Chain of Estrogen receptor beta (Homo sapiens) (Q92731 whole entry, looked up): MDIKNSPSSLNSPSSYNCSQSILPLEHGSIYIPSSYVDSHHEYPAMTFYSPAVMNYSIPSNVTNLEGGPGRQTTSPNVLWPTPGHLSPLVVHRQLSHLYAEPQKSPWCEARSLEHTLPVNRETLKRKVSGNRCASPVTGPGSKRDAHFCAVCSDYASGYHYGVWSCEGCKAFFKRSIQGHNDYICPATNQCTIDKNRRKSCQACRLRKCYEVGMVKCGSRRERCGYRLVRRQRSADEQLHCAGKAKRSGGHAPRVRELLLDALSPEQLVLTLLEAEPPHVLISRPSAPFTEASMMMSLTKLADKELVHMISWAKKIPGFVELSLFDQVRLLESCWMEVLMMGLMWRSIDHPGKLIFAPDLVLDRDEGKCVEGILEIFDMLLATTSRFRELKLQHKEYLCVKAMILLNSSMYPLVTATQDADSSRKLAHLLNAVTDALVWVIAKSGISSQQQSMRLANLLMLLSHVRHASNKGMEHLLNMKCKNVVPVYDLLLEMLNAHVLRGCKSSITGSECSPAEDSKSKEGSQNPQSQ
In short: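 In HEK293T cells bearing a UAS-beta-lactamase reporter under ER-beta control, DMSO-delivered compounds were incubated for 16 hr at 37C. Activity was detected as fluorescence 2 hours after LiveBLAzer B/G FRET substrate addition.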

[8] = biological target: Estrogen receptor beta (Homo sapiens) (UniProt Q92731); assay: qHTS assay to identify small molecule antagonists of the estrogen receptor beta (ER-beta) signaling pathway (AID 1259378; active = well fitted inhibition curve with a large enough effect in the signal ratio in the repeat runs, not every such curve was filed as active; the % refers to the signal ratio)
In short: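 ER-beta-UAS-bla HEK293T cells in 2% charcoal-stripped FBS medium treated with compound plus 1nM final 17-beta-estradiol for 16 hr at 37C. Beta-lactamase reporter read by FRET substrate fluorescence after 2 hours at room temperature.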

[9] = qHTS assay to identify small molecule agonists of the estrogen receptor beta (ER-beta) signaling pathway - cell viability counter screen (AID 1259380); note: nearly all actives have a fitted effect of over 30% in size
In short: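 Cytotoxicity is measured in parallel with the reporter screen: after 16 hr compound exposure at 37C and a 2 hr LiveBLAzer step, CellTiter-Glo is added to the same ER-beta-UAS-bla HEK293T wells and luminescence read after 30 min.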

[10] = biological target: Androgen receptor (Homo sapiens) (UniProt P10275); assay: qHTS assay to identify small molecule agonists of the androgen receptor (AR) signaling pathway in the presence of an antagonist (AID 1259381; calls by dose curve; note: nearly all actives have a fitted effect of over 15% in size)
Chain of Androgen receptor (Homo sapiens) (P10275 whole entry, looked up): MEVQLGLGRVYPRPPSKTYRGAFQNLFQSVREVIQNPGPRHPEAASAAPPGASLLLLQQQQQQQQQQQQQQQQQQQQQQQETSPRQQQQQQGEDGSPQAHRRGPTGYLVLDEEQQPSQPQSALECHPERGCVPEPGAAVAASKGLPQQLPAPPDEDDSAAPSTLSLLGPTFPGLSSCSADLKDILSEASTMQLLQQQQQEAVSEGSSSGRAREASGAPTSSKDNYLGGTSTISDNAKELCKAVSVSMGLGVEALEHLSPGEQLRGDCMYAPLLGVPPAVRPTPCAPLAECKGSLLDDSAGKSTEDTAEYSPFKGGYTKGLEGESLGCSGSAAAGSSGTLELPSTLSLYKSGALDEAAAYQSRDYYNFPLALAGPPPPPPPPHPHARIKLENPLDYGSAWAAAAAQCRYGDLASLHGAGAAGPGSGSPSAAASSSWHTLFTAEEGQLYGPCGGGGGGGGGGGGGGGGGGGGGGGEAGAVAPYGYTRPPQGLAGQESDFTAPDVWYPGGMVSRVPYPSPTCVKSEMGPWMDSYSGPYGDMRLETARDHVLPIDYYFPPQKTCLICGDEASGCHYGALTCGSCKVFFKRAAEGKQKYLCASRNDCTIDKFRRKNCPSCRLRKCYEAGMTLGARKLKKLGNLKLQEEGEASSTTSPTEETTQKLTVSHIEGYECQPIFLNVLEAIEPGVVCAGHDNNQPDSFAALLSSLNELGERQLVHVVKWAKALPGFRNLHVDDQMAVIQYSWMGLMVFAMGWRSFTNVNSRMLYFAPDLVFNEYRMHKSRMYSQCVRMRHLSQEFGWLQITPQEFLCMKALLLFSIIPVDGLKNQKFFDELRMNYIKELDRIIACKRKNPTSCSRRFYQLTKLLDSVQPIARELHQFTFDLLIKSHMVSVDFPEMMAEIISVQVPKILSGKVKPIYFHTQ
In short: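 Agonist-mode confirmation screen: human MDA-kb2 cells stably expressing luciferase under an MMTV promoter bearing AR and GR response elements, co-treated with 3.0uM nilutamide (final). Luminescence measured after 16hr compound incubation.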

Measured: Potency

Cc1ccc(Br)cc1
inactive: [1] | [2] | [3] | [4] | [5] | [6]

C=CC(C)(CCC=C(C)C)OC(=O)C(C)C (configuration not stated)
not listed: [4] | [6] | [10]
inactive: all other assays above

O=C(O)P(=O)(O)O
not listed: [7] | [8] | [10]
inactive: all other assays above

CO/N=C(\C(=O)O)c1csc(NC(=O)CCl)n1
not listed: [7] | [8] | [10]
inactive: all other assays above

CCCc1ccc(O)c(OC)c1
not listed: [7] | [8] | [10]
inactive: all other assays above

CCCCCC(=O)CC
inactive: [1] | [2] | [3] | [4] | [5] | [9]

N#Cc1ccccc1C#N
not listed: [4] | [7] | [8]
inactive: all other assays above

O=C(O)CCCCCCCCCC(=O)O
not listed: [4] | [8]
inactive: all other assays above

CC(C)(C)C(=O)CC(=O)C(C)(C)C
inactive: [1] | [3] | [4] | [7] | [8] | [5]

N[C@H]1C(O)O[C@H](CO)[C@@H](O)[C@@H]1O (some centres not stated)
not listed: [4] | [9]
inactive: all other assays above

C=C(C)C(=O)OCCOC1CC2CC1C1C=CCC21 (configuration not stated)
not listed: [4] | [9] | [10]
inactive: all other assays above

CCOC(=O)CC
inactive: [1] | [2] | [3] | [7] | [5] | [6]
